The values that follow come from PubChem BioAssay.

Unmarked numbers belong to inactive results. Active and inactive are the calls of the source.

The nature of this assay: plasmodial surface anion channel blockers, osmotic lysis – cell-based, P. falciparum Indochina, OD700, 1 h, primary screen (AID 1154). The conditions noted are these: P. falciparum Indochina infected RBC osmotic lysis, higher = more signal, called active from +8 up or from −8 down.
For the molecule `COC(=O)CC=C[C@@H](C)[C@@H](C=NOC(C)CN1CCCCc2nc(C)c(C)cc21)OC` (stereo not given in full), the z-score was 1.78.

For `CCOC(=O)[C@H](CC(C)C)NC(=O)CCC1CC(OC(=O)NCc2ccc3c(c2)OCO3)CC2(CCCC(COC(=O)NCCc3ccc(Cl)cc3)O2)O1` (stereo not given in full), the z-score was 1.83. Take `CC(CCN1CCc2nc(-c3ccccc3)c(-c3ccccc3)cc2C1)=NO[C@H](C)c1cn([C@H](CO)Cc2ccccc2)nn1`: the z-score is 1.6. For `CC(CCC(=O)OC[C@H]1O[C@H](C#Cc2ccccc2)C=C[C@@H]1Oc1ccc(C)cc1)=NO[C@H](C)c1cn([C@@H]2COC[C@H]2O)nn1` the value was 26.8 (active). As for `CC(CCN1CCc2nc(-c3ccccc3)c(-c3ccccc3)cc2C1)=NOC(C)CN1CCCc2nc(C)c(C)cc21` (stereo not given), the figure is 3.04; as for `CCC1=NOC(CCC2CC(OC(=O)NCc3cccc4c3OCO4)CC3(CCCC(COC(=O)NCCc4ccc(Cl)cc4)O3)O2)C1` (stereo not given), 0.78.

Take `CCOC(=O)CCN1C(=O)[C@H]2[C@@H]3C(=CC[C@H]2C1=O)C(=O)[C@H]1O[C@H]1[C@H]3O`: the z-score was 3.05. For `CON=C(C)CCC(=O)OC[C@H]1O[C@H](C#Cc2ccccc2)C=C[C@@H]1Oc1ccc(C)cc1` the value was 2.13. In the case of `Cc1cc2c(nc1C)CCCCN2CC(O)CN1CCCc2nc(-c3ccc(Br)cc3)ccc21` (stereo not given), the z-score is 4.88.

In the case of `COC(=O)[C@H](C)NC(=O)CCC1CC(OC(=O)NCc2cccc3ccccc23)CC2(CCCC(COC(=O)NCCc3ccccc3OC)O2)O1` (stereo not given in full), the z-score is 7.29.
